# Reference: paper PMC4081100, “A DNA-binding-site landscape and regulatory network analysis for NAC transcription factors in Arabidopsis thaliana”
# Key:
# Experiment in all cases: universal protein binding microarray (PBM); transcription factors of Arabidopsis thaliana; high values mean tight binding
# Conditions in all cases: protein: recombinant; tags: GST; chain copies: 2; dsDNA, one strand shown
# [1] = target: T1, GST-ANAC092(1-176) (Arabidopsis thaliana, UniProt Q9FKA0 1-176)
# T1 sequence: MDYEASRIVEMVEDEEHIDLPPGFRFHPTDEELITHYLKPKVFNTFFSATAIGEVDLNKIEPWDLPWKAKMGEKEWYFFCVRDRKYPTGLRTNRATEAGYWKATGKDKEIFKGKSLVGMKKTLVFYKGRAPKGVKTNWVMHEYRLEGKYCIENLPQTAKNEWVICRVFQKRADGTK
# Procedure, shortened: (§1)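 GST-tagged proteins (NAC-domain, full-length or DNA-binding-domain) were induced in cells, with zinc acetate supplied for zinc-finger proteins, then purified on glutathione–Sepharose 4B. Each was tested in duplicate at 200 to 500 nM final on custom all-10-mer Agilent 4 × 180K arrays rendered double-stranded by primer extension. The binding value is the normalised enrichment score (E-score) across gapped and ungapped 8-mers.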
# [2] = target: GST-NTL6(1-168) (Arabidopsis thaliana, UniProt Q9SCK6 1-168)
# Procedure, shortened: as §1
# [3] = target: T2, GST-ANAC019 NAC domain (Arabidopsis thaliana, UniProt Q9C932 14-162)
# T2 sequence: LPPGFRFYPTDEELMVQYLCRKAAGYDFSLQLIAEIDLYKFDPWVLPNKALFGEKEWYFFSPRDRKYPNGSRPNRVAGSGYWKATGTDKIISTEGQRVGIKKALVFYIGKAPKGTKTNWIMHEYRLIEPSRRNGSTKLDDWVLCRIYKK
# Procedure, shortened: as §1
# [4] = target: T3, GST-ANAC055(1-171) (Arabidopsis thaliana, UniProt Q9LDY8 1-171)
# T3 sequence: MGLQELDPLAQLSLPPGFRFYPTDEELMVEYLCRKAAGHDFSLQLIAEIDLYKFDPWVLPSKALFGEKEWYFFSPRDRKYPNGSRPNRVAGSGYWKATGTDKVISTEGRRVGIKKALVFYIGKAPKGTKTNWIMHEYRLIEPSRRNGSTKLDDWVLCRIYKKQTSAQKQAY
# Procedure, shortened: as §1
# [5] = target: T4, GST-ATAF1 NAC domain (Arabidopsis thaliana, UniProt Q39013 7-158)
# T4 sequence: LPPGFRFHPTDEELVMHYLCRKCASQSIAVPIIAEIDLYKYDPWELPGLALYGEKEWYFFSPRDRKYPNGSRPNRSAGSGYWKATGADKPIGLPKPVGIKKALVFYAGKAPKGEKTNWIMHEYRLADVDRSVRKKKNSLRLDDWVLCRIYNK
# Procedure, shortened: as §1
# [6] = target: T5, GST-ANAC092(1-285) full length (Arabidopsis thaliana, UniProt Q9FKA0 1-285)
# T5 sequence: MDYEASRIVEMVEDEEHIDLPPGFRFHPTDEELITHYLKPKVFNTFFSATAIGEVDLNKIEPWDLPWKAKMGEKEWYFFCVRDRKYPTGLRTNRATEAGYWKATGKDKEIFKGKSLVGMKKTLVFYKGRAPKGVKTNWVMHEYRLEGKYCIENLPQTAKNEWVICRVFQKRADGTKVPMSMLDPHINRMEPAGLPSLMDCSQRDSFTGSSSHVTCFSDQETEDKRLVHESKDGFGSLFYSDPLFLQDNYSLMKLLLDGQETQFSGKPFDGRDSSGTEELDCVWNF
# Procedure, shortened: as §1
# [7] = target: T6, GST-NAP(1-166) (Arabidopsis thaliana, UniProt O49255 1-166)
# T6 sequence: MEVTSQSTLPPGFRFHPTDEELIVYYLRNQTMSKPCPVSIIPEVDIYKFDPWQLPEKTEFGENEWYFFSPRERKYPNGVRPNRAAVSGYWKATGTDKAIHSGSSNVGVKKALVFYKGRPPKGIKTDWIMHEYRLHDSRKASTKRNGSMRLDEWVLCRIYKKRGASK
# Procedure, shortened: as §1
# [8] = target: T7, GST-NST2(1-184) (Arabidopsis thaliana, UniProt Q9M274 1-184)
# T7 sequence: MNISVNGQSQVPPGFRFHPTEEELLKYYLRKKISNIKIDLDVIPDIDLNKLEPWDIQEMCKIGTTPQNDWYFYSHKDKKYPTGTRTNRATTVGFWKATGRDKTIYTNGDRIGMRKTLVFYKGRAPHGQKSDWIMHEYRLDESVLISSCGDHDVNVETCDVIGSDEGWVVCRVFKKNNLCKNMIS
# Procedure, shortened: as §1
# [9] = target: T8, GST-SND1(1-203) (Arabidopsis thaliana, UniProt Q9LPI7 1-203)
# T8 sequence: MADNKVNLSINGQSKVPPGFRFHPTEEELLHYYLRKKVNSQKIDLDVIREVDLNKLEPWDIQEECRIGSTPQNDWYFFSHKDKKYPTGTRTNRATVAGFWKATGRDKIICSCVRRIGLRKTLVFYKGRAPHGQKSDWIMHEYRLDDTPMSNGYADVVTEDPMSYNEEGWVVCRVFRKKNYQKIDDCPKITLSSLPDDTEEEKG
# Procedure, shortened: as §1
# [10] = target: T9, GST-VND3 NAC domain (Arabidopsis thaliana, UniProt Q9FH59 12-162)
# T9 sequence: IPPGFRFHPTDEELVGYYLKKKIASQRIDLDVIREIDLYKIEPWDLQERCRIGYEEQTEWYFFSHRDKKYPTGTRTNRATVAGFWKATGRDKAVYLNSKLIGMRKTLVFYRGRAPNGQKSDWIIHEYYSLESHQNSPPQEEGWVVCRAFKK
# Procedure, shortened: as §1
# [11] = target: T10, GST-VND7 NAC domain (Arabidopsis thaliana, UniProt Q9C8W9 9-158)
# T10 sequence: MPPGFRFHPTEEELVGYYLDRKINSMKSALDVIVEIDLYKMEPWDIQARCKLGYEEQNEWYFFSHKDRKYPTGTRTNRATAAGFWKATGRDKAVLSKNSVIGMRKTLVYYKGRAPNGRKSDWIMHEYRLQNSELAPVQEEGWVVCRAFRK
# Procedure, shortened: as §1
# [12] = target: T11, GST-NTL8 NAC domain (Arabidopsis thaliana, UniProt Q9XIN7 14-156)
# T11 sequence: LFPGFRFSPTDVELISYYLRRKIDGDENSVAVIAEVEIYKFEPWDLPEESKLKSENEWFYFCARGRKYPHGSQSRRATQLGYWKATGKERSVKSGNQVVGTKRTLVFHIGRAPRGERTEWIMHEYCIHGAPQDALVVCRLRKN
# Procedure, shortened: as §1
# Chain of GST-NTL6(1-168) (Q9SCK6 1-168): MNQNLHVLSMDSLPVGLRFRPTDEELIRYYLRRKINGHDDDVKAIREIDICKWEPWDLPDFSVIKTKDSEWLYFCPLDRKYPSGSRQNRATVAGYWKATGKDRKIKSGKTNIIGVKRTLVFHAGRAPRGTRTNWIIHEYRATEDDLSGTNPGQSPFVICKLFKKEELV
Sequence,binding signal [1] [E-score],binding signal [2] [E-score],binding signal [3] [E-score],binding signal [4] [E-score],binding signal [5] [E-score],binding signal [6] [E-score],binding signal [7] [E-score],binding signal [8] [E-score],binding signal [9] [E-score],binding signal [10] [E-score],binding signal [11] [E-score],binding signal [12] [E-score]
AATGCCGT,0.335,0.0523,0.428,0.391,0.342,0.365,0.366,0.114,0.0974,0.407,0.4,
ATTCCGTA,0.209,0.17,0.456,0.385,0.308,0.342,0.381,0.194,0.239,0.434,0.374,0.0978
CACGGCAA,0.457,0.0683,0.471,0.44,0.364,0.456,0.36,0.256,0.123,0.456,0.444,0.0895
AATTGCGT,0.451,0.0568,0.394,0.395,0.319,0.46,0.432,0.294,0.412,0.415,0.418,0.0923
AACACGCT,0.416,0.134,0.185,0.236,0.174,0.431,0.2,0.3,0.227,0.0943,0.142,
AGGAAACG,0.207,0.125,0.0614,0.149,0.208,0.132,0.183,0.132,0.224,0.109,0.112,0.451
AATACGCA,0.411,0.109,0.196,0.293,0.142,0.431,0.221,0.206,0.356,0.314,0.259,
GTGACGTA,0.447,0.0989,0.375,0.36,0.39,0.452,0.417,0.311,0.467,0.365,0.413,
CACGCAAA,0.487,0.107,0.421,0.348,0.292,0.486,0.385,0.389,0.426,0.396,0.419,0.0878
AAGGAAAT,0.191,0.384,0.147,0.0899,0.122,0.163,0.06,0.15,0.258,0.144,0.0723,0.466
ACACGGAA,0.464,0.0747,0.486,0.481,0.376,0.458,0.45,0.328,0.057,0.467,0.479,
ACGTCACT,0.383,0.0658,0.365,0.342,0.354,0.406,0.354,0.234,0.314,0.355,0.328,
TAACGTGA,0.42,0.0647,0.144,0.213,0.208,0.419,0.168,0.257,0.385,0.251,0.0561,
AACACGCC,0.391,0.094,0.238,0.253,0.0901,0.431,0.184,0.144,0.144,0.1,0.0653,
GCGTGTAA,0.444,0.0655,0.297,0.222,0.201,0.438,0.155,0.275,0.347,0.246,0.2,
ACGTAACC,0.442,0.149,0.389,0.412,0.389,0.463,0.43,0.338,0.392,0.409,0.414,0.328
ATAGCGTG,0.464,0.0569,0.174,0.167,0.128,0.47,0.105,0.332,0.418,0.218,0.15,
ACGTTACT,0.435,0.0863,0.287,0.155,0.282,0.439,0.249,0.268,0.434,0.259,0.326,0.233
AACGTGTA,0.403,0.0638,0.165,0.2,0.266,0.432,0.125,0.265,0.295,0.275,0.0615,
ATACGTAA,0.462,0.175,0.476,0.451,0.407,0.45,0.461,0.331,0.393,0.462,0.458,
CACGTAAG,0.449,0.068,0.463,0.441,0.349,0.446,0.419,0.201,0.0778,0.447,0.447,0.17
CACGTTAA,0.429,0.0985,0.125,0.243,0.219,0.442,0.129,0.301,0.377,0.184,0.156,
AAGGTAAC,0.233,0.309,0.141,0.185,0.142,0.285,0.151,0.232,0.188,0.154,0.194,0.441
ACGCAAAT,0.418,0.0591,0.268,0.232,0.262,0.42,0.235,0.265,0.325,0.325,0.281,0.0579
CACGTAAA,0.425,0.0987,0.43,0.414,0.332,0.431,0.35,0.293,0.289,0.414,0.346,
ACGTAATC,0.464,0.0901,0.453,0.411,0.38,0.462,0.443,0.356,0.424,0.427,0.44,
TTACTCAA,0.345,0.078,0.0697,0.0741,0.223,0.359,0.0501,0.247,0.445,0.165,0.126,0.0629
CTTACGTA,0.423,0.161,0.457,0.421,0.407,0.435,0.363,0.313,0.405,0.43,0.433,0.219
